# Source: PubChem BioAssay (EPA / NIEHS)
# Active and inactive are the calls of the source. How the source made its calls: active means hit-call score of the fitted dose curve at least 0.9, where 1 is the maximum; inactive means score below 0.9.
# Test: ATG_NF_kB_CIS: Attagene CIS-FACTORIAL HepG2 Assay for human Nuclear Factor Kappa B (NF-kB) (AID 2282991)
# Details: HepG2 Attagene cis-factorial NF-kB reporter mRNA; actives raise or lower the signal
# How it was run: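 Multiplexed cis-reporter assay in transiently transfected HepG2. 24 h treatment; RNA isolated, RT-PCR, labelled fragments resolved by CE. DMSO baseline.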
SMILES,outcome,AC50
CSc1nnc(C(C)(C)C)c(=O)n1N,inactive,
CC(C)[C@H](C(=O)O[C@H](C#N)c1cccc(Oc2ccccc2)c1)c1ccc(Cl)cc1,inactive,
S=C1NCCN1,inactive,
O=c1ccc(=O)[nH][nH]1,inactive,
CCOP(=S)(OCC)Oc1cc(C)nc(C(C)C)n1,inactive,
CCOC(=O)CC(SP(=O)(OC)OC)C(=O)OCC (configuration not stated),inactive,
CCOP(=S)(OCC)SCCSCC,inactive,
CCC(CC)Nc1c([N+](=O)[O-])cc(C)c(C)c1[N+](=O)[O-],inactive,
CON=C(C(=O)OC)c1ccccc1CON=C(C)c1cccc(C(F)(F)F)c1,,73.1 µM (active)
CNC(=O)Oc1cccc2c1OC(C)(C)O2,inactive,
CN(C)NC(=O)CCC(=O)O,inactive,
C#CC(C)(C)NC(=O)c1cc(Cl)cc(Cl)c1,inactive,
CC(=NC#N)N(C)Cc1ccc(Cl)nc1,inactive,
CCOP(=S)(OCC)Oc1ccc([N+](=O)[O-])cc1,inactive,
O=C(O)c1cc(Oc2ccc(C(F)(F)F)cc2Cl)ccc1[N+](=O)[O-],inactive,
CCCOc1nn(C(=O)NS(=O)(=O)c2ccccc2C(=O)OC)c(=O)n1C,inactive,
COP(=O)(OC)SCn1c(=O)oc2cc(Cl)cnc21,inactive,
CCCSP(=O)(OCC)Oc1ccc(Br)cc1Cl (configuration not stated),inactive,
CCc1cccc(CC)c1N(COC)C(=O)CCl,inactive,
FC(F)C(F)(F)OCC(Cn1cncn1)c1ccc(Cl)cc1Cl (configuration not stated),inactive,
CNc1cnn(-c2cccc(C(F)(F)F)c2)c(=O)c1Cl,inactive,
CN(C)C(=O)Nc1cccc(C(F)(F)F)c1,inactive,
CC(C)N(C(=O)SCC(Cl)=C(Cl)Cl)C(C)C,inactive,
C[N+]1(C)CCCCC1,inactive,
CCCCOC(=O)c1ccccc1C(=O)O,inactive,
CC(C1CC1)C(O)(Cn1cncn1)c1ccc(Cl)cc1 (configuration not stated),inactive,

# Test: ATG_NRF2_ARE_CIS: Attagene CIS-FACTORIAL HepG2 Assay for human Nuclear Factor Erythroid 2 Related Factor 2 (NFR2) response to Antioxidant Response Elements (ARE) (AID 2282992);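 on AC50: reporter mRNA level measured by RT-PCR and capillary electrophoresis fluorescence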
# Details: HepG2 Attagene ARE/NRF2 reporter, transcription factor activity; actives raise or lower the signal
# How it was run: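 Endogenous transcription factor activity in human liver HepG2 cells is tracked via a cis-element-driven reporter within a multiplexed set. mRNA induction is read by RT-PCR and capillary electrophoresis after 24 h, with DMSO as baseline.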
SMILES,outcome,AC50
CCc1cnc(C2=NC(C)(C(C)C)C(=O)N2)c(C(=O)O)c1 (configuration not stated),inactive,
CSc1nnc(C(C)(C)C)c(=O)n1N,inactive,
CC(C)[C@H](C(=O)O[C@H](C#N)c1cccc(Oc2ccccc2)c1)c1ccc(Cl)cc1,,0.938 µM (active)
S=C1NCCN1,inactive,
O=c1ccc(=O)[nH][nH]1,inactive,
COP(=O)(NC(C)=O)SC (configuration not stated),inactive,
CCOP(=S)(OCC)Oc1cc(C)nc(C(C)C)n1,,15.9 µM (active)
CCOC(=O)CC(SP(=O)(OC)OC)C(=O)OCC (configuration not stated),,21.9 µM (active)
CC(Oc1cccc(Cl)c1)C(=O)O (configuration not stated),inactive,
CCOP(=S)(OCC)SCCSCC,,33.7 µM (active)
CSc1nc(NC(C)C)nc(NC(C)C)n1,,10 µM (active)
CCC(CC)Nc1c([N+](=O)[O-])cc(C)c(C)c1[N+](=O)[O-],,14.4 µM (active)
CON=C(C(=O)OC)c1ccccc1CON=C(C)c1cccc(C(F)(F)F)c1,,15.7 µM (active)
CNC(=O)Oc1cccc2c1OC(C)(C)O2,,37 µM (active)
CN(C)NC(=O)CCC(=O)O,inactive,
Cc1cc(C2CC2)nc(Nc2ccccc2)n1,,13 µM (active)
C#CC(C)(C)NC(=O)c1cc(Cl)cc(Cl)c1,,22 µM (active)
CC(=NC#N)N(C)Cc1ccc(Cl)nc1,inactive,

SMILES,outcome,AC50
CCOP(=S)(OCC)Oc1ccc([N+](=O)[O-])cc1,,23.5 µM (active)
O=C(O)c1cc(Oc2ccc(C(F)(F)F)cc2Cl)ccc1[N+](=O)[O-],inactive,
CCCOc1nn(C(=O)NS(=O)(=O)c2ccccc2C(=O)OC)c(=O)n1C,inactive,
CCOP(=O)(SC(C)CC)N1CCSC1=O (configuration not stated),inactive,
COP(=O)(OC)SCn1c(=O)oc2cc(Cl)cnc21,,8.25 µM (active)
CCCSP(=O)(OCC)Oc1ccc(Br)cc1Cl (configuration not stated),,2.73 µM (active)
CCc1cccc(CC)c1N(COC)C(=O)CCl,,3.31 µM (active)
FC(F)C(F)(F)OCC(Cn1cncn1)c1ccc(Cl)cc1Cl (configuration not stated),,35.9 µM (active)
C[Si](Cn1cncn1)(c1ccc(F)cc1)c1ccc(F)cc1,,11.8 µM (active)
CNc1cnn(-c2cccc(C(F)(F)F)c2)c(=O)c1Cl,,17.1 µM (active)
CN(C)C(=O)Nc1cccc(C(F)(F)F)c1,inactive,
CC(C)N(C(=O)SCC(Cl)=C(Cl)Cl)C(C)C,,13.5 µM (active)
CCNc1nc(Cl)nc(NC(C)(C)C#N)n1,inactive,
CC[C@H](C)[C@H]1O[C@]2(C=C[C@@H]1C)C[C@@H]1C[C@@H](C/C=C(\C)[C@@H](O[C@H]3C[C@H](OC)[C@@H](O[C@H]4C[C@H](OC)[C@@H](NC)[C@H](C)O4)[C@H](C)O3)[C@@H](C)/C=C/C=C3\CO[C@@H]4[C@H](O)C(C)=C[C@@H](C(=O)O1)[C@]34O)O2,inactive,
C[N+]1(C)CCCCC1,inactive,
CCOP(=O)(OCC)Oc1cc(C)nc(C(C)C)n1,inactive,
CCCCOC(=O)c1ccccc1C(=O)O,inactive,
CC(C1CC1)C(O)(Cn1cncn1)c1ccc(Cl)cc1 (configuration not stated),inactive,
